In PubChem BioAssay (NCI):
Where “and” joins values, the source holds several entries; their conditions need not be identical. Equal entries are not always repeated. About 83,000 compounds went through this panel and 20% of them were active in at least one assay; those are over-represented in the sample as a whole.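 Values shown are percent growth following 48 h exposure of cells in 96-well plates to a single concentration of compound; below 10 was considered active.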 Calls of active or inactive are those of the source.

These molecules were tested on SK-MEL-2 melanoma (assay: NCI-60 one-dose screen, 48 h (100 = growth as untreated, 0 = no growth, -100 = all killed)). Details: 10 µM.
Protocol: Growth inhibition of the SK-MEL-2 human tumor cell line is measured as a screen for anti-cancer activity. Cells are grown in 96 well plates and exposed to the test compound for 48 hours. Compounds are tested at a single concentration, which is 10^-5 M for most compounds. The reported endpoint is percent growth (GI% or GIPRCNT), where numbers from 0 - 100% represent growth inhibition, and numbers from -100% - 0 represent cell death. For example, a value of 40 represents 60% growth inhibition. A value of 0 means no net growth occurred over the course of the experiment. A value of -40 indicates 40% of cells at the beginning of the experiment died by the end of the experiment. A value of -100 means all cells are dead at the end of the experiment.
NCI-60 Human Tumor Cell Lines Screen was performed using the standard one-dose NCI protocol, which is described in more detail at https://dtp.cancer.gov/discovery_development/nci-60/default.htm.
Compounds with GIPRCNT values below 10 were considered active. Activity score was based on GIPRCNT using the following formula: […]
Score is 0 for GIPRCNT values of 100 or above, 50 for GIPRCNT values of 0, and 100 for GIPRCNT values of -100.

Row | SMILES | growth
1 | CC(C)(C)c1cc(NC(=O)Cc2ccc(-c3cnc4cc(-c5cnn(CCN6CCOCC6)c5)ccc4n3)cc2)no1 | -8.73% (active)
2 | O=C(O)c1sccc1O | 87.2% (inactive)

Same assay, conditions: 10 µM unless noted

Row | SMILES | growth
3 | CC(=O)Nc1cccc2c1CCCC2 | 82.6% (inactive) and 75% (inactive)
4 | Cc1ncsc1CCO | 96.1% (inactive) and 107% (inactive)
5 | O=C(Nc1cccc(Cl)c1)c1cc2ccccc2cc1O | 27.3% (inactive) and 7.7% (active)
6 | CC1CCCc2sc3nc(NNC(=O)c4cnccn4)n(-c4ccccc4)c(=O)c3c21 (stereo not given) | 11.3% (inactive) and 25.1% (inactive)
7 | O=C1C2=C(C(=O)c3ccccc31)C(O)(S(=O)(=O)O)C(O)(S(=O)(=O)O)C1N=CC=CC21 (stereo not given) | 65.2% (inactive) and 47.4% (inactive)
8 | COc1cc(Nc2nc3ccccc3nc2NS(=O)(=O)c2ccc(NC(=O)c3ccc(C)c(OC)c3)cc2)cc(OC)c1 | 45.7% (inactive)
9 | O=C(CN1CCN(c2cc3c(cc2F)c(=O)c(C(=O)O)cn3C2CC2)CC1)Nc1ccc(Cl)cc1 | 94.8% (inactive) and 106% (inactive)
10 | OCCN1CCN(CCCN2c3ccccc3Sc3ccc(Cl)cc32)CC1 | 46.5% (inactive) and 74.9% (inactive)
11 | CCOC(=O)c1sc(N)nc1-c1ccccc1 | 95.9% (inactive)
12 | c1ccc2cc(C[n+]3ccn(Cc4ccc5ccccc5n4)c3)ccc2c1 | -35.6% (active) and -4.1% (active)
13 | CN1CCN(c2ccc3nc(-c4c(N)c5c(F)cccc5[nH]c4=O)[nH]c3c2)CC1 | 45.5% (inactive)
14 | O=C1c2ccccc2C(=O)N1/N=C/c1ccc2c(c1)OCO2 | 95.1% (inactive)
15 | CCCCCCCCCCCCCCCc1cc(O)ccc1N | 105% (inactive) and 106% (inactive)
16 | Nc1nc(SC/C=C/CCl)c2[nH]cnc2n1 | 120% (inactive) and 95% (inactive)
17 | CC(C)Cc1ccc(C(C)C(=O)NCc2ccc(Cn3c(=O)sn(CCCI)c3=O)cc2)cc1 (stereo not given) | 104% (inactive) and -40.1% (active)
18 | CC(=O)Nc1ccc2cc3ccc(NC(C)=O)cc3nc2c1 | 95.9% (inactive) and 108% (inactive)
19 | CCc1c(CC(=O)O)c2cc(C)ccc2n1Cc1ccc(Cl)cc1 | 103% (inactive) and 90.9% (inactive)
20 | NC(=O)C1CC2C=CC1C2 (stereo not given) | 98.6% (inactive) and 112% (inactive)

Row | SMILES | growth
21 | O=C(O)CN(CCN(CC(=O)O)CC(=O)O)CCN(CC(=O)O)CC(=O)O | -31.4% (active) and 101% (inactive) and 93.2% (inactive)
22 | CC1=CCC2CC1C2(C)C (stereo not given) | 88.2% (inactive) and 108% (inactive)
23 | N#CCCOc1ccccc1 | 89.4% (inactive)
24 | CC(CN=Cc1ccccc1O)N=Cc1ccccc1O (stereo not given) | 154% (inactive) and 102% (inactive)
25 | CC[N+](CC)(CC(=O)Nc1c(C)cccc1C)Cc1ccccc1 | 107% (inactive) and 119% (inactive)
26 | COc1cc2nc(N3CCC[C@@H](NC(=O)C4COc5ccccc5O4)C3)nc(N)c2cc1OC (stereo not given in full) | 112% (inactive) and 107% (inactive)
27 | COc1ccc(NC(=S)Nc2ccccn2)cc1 | 94.6% (inactive)
28 | Nc1ccc2[nH]c(-c3ccccc3)cc(=O)c2c1 | 78.8% (inactive)
29 | O=C(Oc1cccc(OC(=O)c2ccccc2)c1)c1ccccc1 | 93.2% (inactive)
30 | COc1cc(C(=O)c2ccc3c(c2)OCO3)cc(OC)c1OC | 44.6% (inactive) and -28.3% (active)
31 | CCOc1ccc2c(S(=O)(=O)O)cccc2c1[N+](=O)[O-] | 117% (inactive) and 109% (inactive)
32 | Cc1cccc(/C=C\C(=O)c2ccccc2)c1 | 100% (inactive) and 103% (inactive)
33 | O=C(O)CSCc1nc2ccccc2[nH]1 | 105% (inactive)
34 | Cc1ccc(NCSc2ccc(Cl)cc2)cc1 | 108% (inactive) and 93.6% (inactive)
35 | CC1(c2ccc3ccccc3c2)CCC(=O)O1 (stereo not given) | 86.6% (inactive)
36 | CCOc1ccc2cc(-c3nn(CC4CCN(C)CC4)c4ncnc(N)c34)ccc2c1 | 108% (inactive)
37 | CCN(CC)CCc1nc(-c2ccccc2)no1 | 98% (inactive) and 104% (inactive)
38 | Cc1ccc(-c2noc(C)n2)cc1 | 120% (inactive)

Same assay, conditions: 30 µM

Row | SMILES | growth
39 | CC(C)(C)c1cc(NC(=O)Cc2ccc(-c3cnc4cc(-c5cnn(CCN6CCOCC6)c5)ccc4n3)cc2)no1 | 29.7% (inactive)

Same assay, conditions: 100 µM

Row | SMILES | growth
40 | O=C(O)c1sccc1O | 8.51% (active)
